# Reference: PubChem BioAssay AID1159580 (chemical genetic matrix, 2015)
# Screen size: about 5,500 compounds; about 2,000 (36%) were called active. Inconclusive results (about 18%) are left out. This is one part of the list. Unmarked numbers belong to inactive results. Rule as the data show it: active = normalized growth mostly below about 0.91 (no sharp cut-off); inconclusive = no clear call, values can overlap the other calls; inactive = mostly above about 0.92.
# Assay: chemical genetic growth profiling, strain panel (AID 1159580);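 also: tested at 20 µM; growth read once vehicle control cultures reached saturation at 30 °C; 1 = growth at the plate median or of vehicle wells; lower values mean less growth of the strain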
# Details: S. cerevisiae deletion strains, growth OD
# [1] = locus YAR019C, strain CDC15, active compounds read low
# [2] = locus YBL105C, strain PKC1, active compounds read low
# [3] = locus YBR135W, strain CKS1, active compounds read low
# [4] = locus YBR136W, strain MEC1, active compounds read low
# [5] = locus YBR160W, strain CDC28, active compounds read low
# [6] = locus YDL017W, strain CDC7, active compounds read low
# [7] = locus YDL028C, strain MPS1, active compounds read low
# [8] = locus YDL101C, strain DUN1, active compounds read low
# [9] = locus YDL108W, strain KIN28, active compounds read low
# [10] = locus YDL132W, strain cdc53, active compounds read low
# [11] = locus YDL214C, strain PRR2, active compounds read low
# [12] = locus YDR052C, strain DBF4, active compounds read low
# [13] = locus YDR054C, strain cdc34, active compounds read low
# [14] = locus YDR226W, strain ADK1, active compounds read low
# [15] = locus YDR477W, strain SNF1, active compounds read low
# [16] = locus YER123W, strain YCK3, active compounds read low
# [17] = locus YER133W, strain GLC7, active compounds read low
# [18] = locus YFL009W, strain cdc4, active compounds read low
# [19] = locus YFL029C, strain CAK1, active compounds read low
# [20] = locus YFR003C, strain YPI1, active compounds read low
# [21] = locus YFR019W, strain FAB1, active compounds read low
# [22] = locus YFR028C, strain CDC14, active compounds read low
# [23] = locus YGR040W, strain KSS1, active compounds read low
# [24] = locus YGR052W, strain FMP48, active compounds read low
# [25] = locus YGR092W, strain DBF2, active compounds read low
# [26] = locus YHR030C, strain SLT2, active compounds read low
# [27] = locus YHR079C, strain IRE1, active compounds read low
# [28] = locus YHR082C, strain KSP1, active compounds read low
# [29] = locus YHR205W, strain SCH9, active compounds read low
# [30] = locus YIL147C, strain SLN1, active compounds read low
# [31] = locus YJL095W, strain BCK1, active compounds read low
# [32] = locus YJL128C, strain PBS2, active compounds read low
# [33] = locus YJL157C, strain FAR1, active compounds read low
# [34] = locus YJR016C, strain ILV3, active compounds read low
# [35] = locus YJR066W, strain TOR1 (second series), active compounds read low
# [36] = locus YJR066W, strain TOR1, active compounds read low
# [37] = locus YKL048C, strain ELM1, active compounds read low
# [38] = locus YKL067W, strain YNK1, active compounds read low
# [39] = locus YKL101W, strain HSL1, active compounds read low
# [40] = locus YKL193C, strain SDS22, active compounds read low
# [41] = locus YKL203C, strain TOR2, active compounds read low
# [42] = locus YLR113W, strain HOG1, active compounds read low
# [43] = locus YLR133W, strain CKI1, active compounds read low
# [44] = locus YLR403W, strain SFP1, active compounds read low
# [45] = locus YML070W, strain DAK1, active compounds read low
# [46] = locus YMR001C, strain CDC5, active compounds read low
# [47] = locus YMR205C, strain PFK2 (second series), active compounds read low
# [48] = locus YMR277W, strain FCP1, active compounds read low
# [49] = locus YNL006W, strain LST8, active compounds read low
# [50] = locus YNL020C, strain ARK1, active compounds read low
# [51] = locus YNL161W, strain CBK1, active compounds read low
# [52] = locus YNL183C, strain NPR1, active compounds read low
# [53] = locus YNL207W, strain RIO2, active compounds read low
# [54] = locus YNL222W, strain SSU72, active compounds read low
# [55] = locus YNL307C, strain MCK1 (second series), active compounds read low
# [56] = locus YOL078W, strain AVO1, active compounds read low
# [57] = locus YOL136C, strain PFK27, active compounds read low
# [58] = locus YOR061W, strain CKA2, active compounds read low
# [59] = locus YOR119C, strain RIO1, active compounds read low
# [60] = locus YOR231W, strain MKK1, active compounds read low
# [61] = locus YOR329C, strain SCD5, active compounds read low
# [62] = locus YPL031C, strain PHO85, active compounds read low
# [63] = locus YPL153C, strain RAD53, active compounds read low
# [64] = locus YPL204W, strain HRR25, active compounds read low
# [65] = locus YPL209C, strain IPL1, active compounds read low
# [66] = locus YPL256C, strain CLN2, active compounds read low
# [67] = locus YPR025C, strain CCL1, active compounds read low
# [68] = locus YPR106W, strain ISR1, active compounds read low
# [69] = locus YPR111W, strain DBF20, active compounds read low
# [70] = strain NNK1, active compounds read low
# [71] = strain TSCII, active compounds read low
compound,measurement,setting,value
S=C(Nc1cc(-c2cccs2)[nH]n1)Nc1ccccc1Cl,normalized growth,[1],0.93
same,normalized growth,[2],0.938
same,normalized growth,[3],0.934
same,normalized growth,[4],0.934
same,normalized growth,[5],0.943
same,normalized growth,[6],0.938
same,normalized growth,[7],0.932
same,normalized growth,[8],0.945
same,normalized growth,[9],0.938
same,normalized growth,[10],0.955
same,normalized growth,[11],0.825
same,normalized growth,[12],0.942
same,normalized growth,[13],0.916
same,normalized growth,[14],0.939
same,normalized growth,[15],0.816
same,normalized growth,[16],0.755
same,normalized growth,[17],0.809
same,normalized growth,[18],0.929
same,normalized growth,[19],0.925
same,normalized growth,[20],0.934
same,normalized growth,[21],0.859
same,normalized growth,[22],0.932
same,normalized growth,[23],0.819
same,normalized growth,[24],0.908
same,normalized growth,[25],0.796
same,normalized growth,[26],0.616 (active)
same,normalized growth,[27],0.842
same,normalized growth,[28],0.821
same,normalized growth,[29],0.813
same,normalized growth,[30],0.93
same,normalized growth,[31],0.748
same,normalized growth,[32],0.908
same,normalized growth,[33],0.836
same,normalized growth,[34],0.935
same,normalized growth,[35],0.778
same,normalized growth,[36],0.773
same,normalized growth,[37],0.885
same,normalized growth,[38],0.835
same,normalized growth,[39],0.891
same,normalized growth,[40],0.917
same,normalized growth,[41],0.866
same,normalized growth,[42],0.739 (active)
same,normalized growth,[43],0.858
same,normalized growth,[44],0.827
same,normalized growth,[45],0.834
same,normalized growth,[46],0.927
same,normalized growth,[47],0.877
same,normalized growth,[48],0.93
same,normalized growth,[49],0.937
same,normalized growth,[50],0.837
same,normalized growth,[51],0.938
same,normalized growth,[52],0.803
same,normalized growth,[53],0.913
same,normalized growth,[54],0.939
same,normalized growth,[55],0.746
same,normalized growth,[56],0.932
same,normalized growth,[57],0.859
same,normalized growth,[58],0.859
same,normalized growth,[59],0.88
same,normalized growth,[60],0.829
same,normalized growth,[61],0.935
same,normalized growth,[62],0.8
same,normalized growth,[63],0.804
same,normalized growth,[64],0.791
same,normalized growth,[65],0.942
same,normalized growth,[66],0.72 (active)
same,normalized growth,[67],0.936
same,normalized growth,[68],0.932
same,normalized growth,[69],0.942
same,normalized growth,[70],0.94
same,normalized growth,[71],0.936
O=C(Nc1cc(Cl)cc(Cl)c1)Nc1cc(-c2ccco2)[nH]n1,normalized growth,[2],0.935
same,normalized growth,[3],0.929
same,normalized growth,[4],0.935
same,normalized growth,[5],0.942
same,normalized growth,[6],0.95
same,normalized growth,[7],0.937
same,normalized growth,[9],0.938
same,normalized growth,[10],0.608 (active)
same,normalized growth,[11],0.293 (active)
same,normalized growth,[12],0.945
same,normalized growth,[13],0.566 (active)
same,normalized growth,[14],0.94
same,normalized growth,[15],0.294 (active)
same,normalized growth,[16],0.15 (active)
same,normalized growth,[17],0.269 (active)
same,normalized growth,[19],0.616 (active)
same,normalized growth,[20],0.94
same,normalized growth,[21],0.147 (active)
same,normalized growth,[22],0.935
same,normalized growth,[23],0.288 (active)
same,normalized growth,[24],0.23 (active)
same,normalized growth,[25],0.128 (active)
same,normalized growth,[26],0.103 (active)
same,normalized growth,[27],0.119 (active)
same,normalized growth,[28],0.209 (active)
same,normalized growth,[29],0.287 (active)
same,normalized growth,[30],0.934
same,normalized growth,[31],0.112 (active)
same,normalized growth,[32],0.944
same,normalized growth,[33],0.257 (active)
same,normalized growth,[34],0.928
same,normalized growth,[35],0.129 (active)
same,normalized growth,[36],0.142 (active)
same,normalized growth,[37],0.454 (active)
same,normalized growth,[38],0.316 (active)
same,normalized growth,[39],0.38 (active)
same,normalized growth,[41],0.253 (active)
same,normalized growth,[42],0.146 (active)
same,normalized growth,[43],0.295 (active)
same,normalized growth,[44],0.229 (active)
same,normalized growth,[45],0.181 (active)
same,normalized growth,[46],0.935
same,normalized growth,[47],0.496 (active)
same,normalized growth,[48],0.777 (active)
same,normalized growth,[49],0.839 (active)
same,normalized growth,[50],0.3 (active)
same,normalized growth,[51],0.948
same,normalized growth,[52],0.169 (active)
same,normalized growth,[53],0.894
same,normalized growth,[54],0.923
same,normalized growth,[55],0.202 (active)
same,normalized growth,[57],0.166 (active)
same,normalized growth,[58],0.322 (active)
same,normalized growth,[59],0.245 (active)
same,normalized growth,[60],0.115 (active)
same,normalized growth,[61],0.951
same,normalized growth,[62],0.204 (active)
same,normalized growth,[63],0.145 (active)
same,normalized growth,[64],0.163 (active)
same,normalized growth,[65],0.941
same,normalized growth,[66],0.14 (active)
same,normalized growth,[67],0.93
same,normalized growth,[68],0.943
same,normalized growth,[69],0.944
same,normalized growth,[70],0.913
O=C(Nc1cc(Cl)cc(Cl)c1)Nc1cc(-c2cccs2)[nH]n1,normalized growth,[1],0.957
same,normalized growth,[2],0.97
same,normalized growth,[3],0.958
same,normalized growth,[4],0.972
same,normalized growth,[5],0.959
same,normalized growth,[6],0.971
same,normalized growth,[7],0.964
same,normalized growth,[8],0.972
same,normalized growth,[9],0.97
same,normalized growth,[10],0.949
same,normalized growth,[11],0.826
same,normalized growth,[12],0.978
same,normalized growth,[13],0.95
same,normalized growth,[14],0.973
same,normalized growth,[15],0.85
same,normalized growth,[16],0.712
same,normalized growth,[17],0.864
same,normalized growth,[18],0.956
same,normalized growth,[19],0.956
same,normalized growth,[20],0.964
same,normalized growth,[21],0.759 (active)
same,normalized growth,[22],0.967
same,normalized growth,[23],0.816
same,normalized growth,[24],0.916
same,normalized growth,[25],0.686
same,normalized growth,[26],0.459 (active)
same,normalized growth,[27],0.734
same,normalized growth,[28],0.733
same,normalized growth,[29],0.796
same,normalized growth,[30],0.967
same,normalized growth,[31],0.739
same,normalized growth,[32],0.982
same,normalized growth,[33],0.849
same,normalized growth,[34],0.948
same,normalized growth,[35],0.8
same,normalized growth,[36],0.762
same,normalized growth,[37],0.89
same,normalized growth,[38],0.854
same,normalized growth,[39],0.861
same,normalized growth,[40],0.958
same,normalized growth,[41],0.872
same,normalized growth,[42],0.825 (active)
same,normalized growth,[43],0.851
same,normalized growth,[44],0.806
same,normalized growth,[45],0.815
same,normalized growth,[46],0.965
same,normalized growth,[47],0.88
same,normalized growth,[48],0.959
same,normalized growth,[49],0.955
same,normalized growth,[50],0.854
same,normalized growth,[51],0.959
same,normalized growth,[52],0.772
same,normalized growth,[53],0.949
same,normalized growth,[54],0.957
same,normalized growth,[55],0.744
same,normalized growth,[56],0.954
same,normalized growth,[57],0.763
same,normalized growth,[58],0.891
same,normalized growth,[59],0.906
same,normalized growth,[60],0.817
same,normalized growth,[61],0.962
same,normalized growth,[62],0.791
same,normalized growth,[63],0.739
same,normalized growth,[64],0.669
same,normalized growth,[65],0.958
same,normalized growth,[66],0.755 (active)
same,normalized growth,[67],0.963
same,normalized growth,[68],0.953
same,normalized growth,[69],0.947
same,normalized growth,[70],0.948
same,normalized growth,[71],0.961
